Reference: PubChem BioAssay AID485314 (National Center for Advancing Translational Sciences (NCATS), 2010)
Screen size: about 340,000 compounds; about 4,500 (1.3%) were called active. Not shown: some 5% with an inconclusive outcome. The call rests on the fitted dose curve; in most records, active means well fitted inhibition curve with a large enough effect; inconclusive means small, poorly fitted or top-dose-only effect, or another doubt; inactive means no such curve, though single readings can be large or run the other way. The entries come from a sample that favours actives as a whole. Where a call stands in place of a potency, no number is given.
Potency means the concentration at half of the fitted maximal effect.

Each molecule was assayed against DNA polymerase beta (Homo sapiens) (UniProt P06746) (assay: qHTS Assay for Inhibitors of DNA Polymerase Beta). Conditions: Pol beta primer extension/strand displacement, fluorescence kinetic; series mostly up to 114 µM.
How it was run: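 10 nM enzyme + cpd, 15 min RT; start with substrate 50 nM final; read 0 min and after 10 min RT. Corrected, normalized data; 4-parameter Hill curve fit.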
In the case of COC(=O)COc1ccc2c(c1C)O/C(=C\c1ccco1)C2=O, the Potency is reported as 50.1 µM (active). In the case of CCSc1ncnc2c(C#N)c3n(c12)CCCCC3, the Potency is reported as “inactive”. O=C(CSc1nccn1C1CCCC1)Nc1cc(C(F)(F)F)ccc1Cl was tested, and the Potency was “inactive”. In the case of COc1ccc(-n2c(SCC(=O)Nc3ccc(Cl)c(C)c3)nc3n[nH]c(C)c3c2=N)cc1, the Potency is reported as “inactive”. In the case of COc1ccc(S(=O)(=O)n2nc(C)c(S(=O)(=O)N3CCCCCC3)c2C)cc1, the Potency is reported as “inactive”. For CCOc1ccc(-n2c(O)c(/C=N/Nc3nnc(C)c(=O)[nH]3)c3ccccc3c2=O)cc1, the Potency was 56.2 µM (active). In the case of COc1ccc(C(=O)CCC(=O)Nc2ccc(Cl)cc2)cc1, the Potency is reported as “inactive”. In the case of CCOC(=O)c1ccc(NC(=O)c2csc3c2CCCCC3)cc1, the Potency is reported as “inactive”. For Cc1cc(=O)n2[nH]c(-c3cccc(Cl)c3)cc2n1, the Potency was “inactive”. In the case of O=C(COc1ccccc1)OCc1cc(=O)n2nc(-c3cccs3)sc2n1, the Potency is reported as 31.6 µM (active). In the case of Cc1nnc(SCC(=O)NC2CCCC2)s1, the Potency is reported as “inactive”. CCOc1ccc(NC(=O)c2c(NC(=O)Cc3ccccc3)sc3c2CCCCC3)cc1 was tested, and the Potency was “inactive”. For COc1cc(NC(=O)CSc2nc3nc(C)c(Cc4ccc(C)cc4)c(C)n3n2)cc(OC)c1OC, the Potency was “inactive”. In the case of COc1ccc2[nH]c(C(=O)N/N=C/c3cc(OC)c(OC)c(OC)c3)cc2c1, the Potency is reported as 8.91 µM (active). CCC(CC)C(=O)Nc1ccc(S(=O)(=O)Nc2nccs2)cc1 was tested, and the Potency was “inactive”. For Cc1ccccc1-c1nc2scc(CCNC(=O)C(=O)Nc3ccc(F)cc3F)n2n1, the Potency was “inactive”. In the case of O=C(COc1ccc(-n2cnnn2)cc1)Nc1ccccc1Cl, the Potency is reported as 28.2 µM (active). In the case of CSc1cccc(NC(=O)CN2C(=O)CCc3cc(S(=O)(=O)N4CCCCC4)ccc32)c1, the Potency is reported as “inactive”. COc1ccccc1CNc1ccc(-c2nc(-c3ccccc3C)no2)cc1[N+](=O)[O-] was tested, and the Potency was “inactive”. In the case of N#Cc1ccsc1NC(=O)CN1CCN(S(=O)(=O)c2cc(Cl)ccc2Cl)CC1, the Potency is reported as “inactive”. CCOC(=O)c1c(NC(=S)NC(=O)/C=C/c2cccs2)sc(C)c1C was tested, and the Potency was “inactive”. In the case of COc1ccc(CCNc2nc3c(-c4cccc(F)c4)nnn3c3ccccc23)cc1OC, the Potency is reported as “inactive”. In the case of Cc1cc(=O)oc2cc(OCC(=O)Nc3nnc(C4CC4)s3)ccc12, the Potency is reported as “inactive”. O=C(Cc1ccc(Cl)cc1)NC1CCS(=O)(=O)C1 (stereo not given) was tested, and the Potency was “inactive”. In the case of Cc1nn(-c2ccc(N3CCCCC3)nn2)c(C)c1CCC(=O)NCc1ccccc1F, the Potency is reported as “inactive”. For COc1ccc2oc(C(=O)NCC(Cc3ccccc3)N(C)C)c(C)c2c1 (stereo not given), the Potency was “inactive”. COc1ccc(-c2cc(=O)c3c(O)cc(O[C@@H]4O[C@H](CO[C@@H]5O[C@@H](C)[C@H](O)[C@@H](O)[C@H]5O)[C@@H](O)[C@H](O)[C@H]4O)cc3o2)cc1O was tested, and the Potency was 25.1 µM (active). In the case of Cc1ccc(C(=O)NNC(=O)c2cc3cc4ccccc4nc3s2)cc1, the Potency is reported as 50.1 µM (active). With CCCCNC(=O)c1c[nH]c2ccc(S(=O)(=O)Nc3ccc(OCC)cc3)cc2c1=O the Potency was “inactive”. In the case of CCCn1c(NCc2ccc(N(CC)CC)cc2)nc2ccccc21, the Potency is reported as “inactive”. With Clc1ccccc1CSc1nncn2c1cc1occc12 the Potency was “inactive”. Cc1ccc(Nc2c(-c3ccc(N(C)C)cc3)nc3nc[nH]n23)cc1 was tested, and the Potency was “inactive”. In the case of Cc1cccc(C(=O)N2c3nc(-c4ccco4)nn3C3(CCCCC3)[C@@H]3CCCC[C@@H]32)c1, the Potency is reported as “inactive”. With CCOC(=O)c1c(NC(=O)Cc2coc3ccc(CC)cc23)sc2c1CCC2 the Potency was “inactive”. With Cc1nn(-c2ccc(N3CCCCC3)nn2)c(C)c1CCC(=O)NCc1ccc(F)cc1 the Potency was “inactive”. In the case of O=c1[nH]c(N2CCOCC2)nc2ccccc12, the Potency is reported as “inactive”. CCOc1ccc(N(CC)S(=O)(=O)N2CCCC(C(=O)Nc3ccc(C(C)=O)cc3)C2)cc1 (stereo not given) was tested, and the Potency was “inactive”. In the case of CCCCOc1ccc(CN2C(=O)C(=O)c3cc(Br)cc(C)c32)cc1OC, the Potency is reported as “inactive”. In the case of O=C(CCN1C(=O)/C(=C/c2cccs2)SC1=S)NNC(=O)c1cccc(O)c1, the Potency is reported as “inactive”. In the case of CCS(=O)(=O)C1=NSC2=NC(=O)/C(=C\c3ccc(OS(=O)(=O)c4ccccc4)cc3)C(=N)N21, the Potency is reported as “inactive”. CCCc1nc2sc3c(c2c(=O)n1NC(=O)CCCl)CCCC3 was tested, and the Potency was “inactive”. With Cc1ccccc1NC(=O)Cn1cc(C(=O)c2cccs2)c2ccccc21 the Potency was “inactive”. With Cc1ccccc1Nc1nnc(SCC(=O)c2cc3ccccc3o2)s1 the Potency was “inactive”. COc1cc(OC)cc(C(=O)OCC(=O)Nc2ccc(F)cc2F)c1 was tested, and the Potency was “inactive”. CC(=O)Nc1ccc(NC(=O)COc2ccc(-c3ccccc3)cc2)cc1 was tested, and the Potency was “inactive”. With NS(=O)(=O)c1ccc(NC(=S)Nc2ccc(Br)c(Cl)c2)cc1 the Potency was “inactive”. With O=C(N/N=C/c1ccccn1)c1cccc(NC(=O)c2ccc(Cl)cc2)c1 the Potency was “inactive”. In the case of CC1=CCC2C(=O)N(c3cccc(C(=O)NC(C)c4ccccc4)c3)C(=O)C2C1 (stereo not given), the Potency is reported as 39.8 µM (active). With CCOC(=O)CCc1c(C)c2ccc(OCc3nn[nH]n3)c(C)c2oc1=O the Potency was “inactive”. O=C(CC1N=C2c3ccccc3N=C(SCc3ccccc3Cl)N2C1=O)NCc1ccco1 (stereo not given) was tested, and the Potency was 12.6 µM (active). For CCCCN(C)S(=O)(=O)c1ccc(C(=O)Nc2sc3c(c2C(N)=O)CC(C)(C)NC3(C)C)cc1, the Potency was “inactive”. With CCOc1cc(CNC(=O)c2sc3ncnc(N(C)C4CCCCC4)c3c2C)ccc1OC the Potency was “inactive”. For Cc1c(Cl)cnc(NC(=O)COC(=O)c2ccc(S(=O)(=O)NCc3ccco3)cc2)c1Cl, the Potency was 31.6 µM (active). With CCOc1cc(C2C(C(=O)OC)=C(C)NC3=C2C(=O)c2ccccc23)ccc1O (stereo not given) the Potency was “inactive”. CCOC(=O)c1c(C)oc2nc(C)nc(N(CC(C)C)CC(C)C)c12 was tested, and the Potency was “inactive”. In the case of O=C(O)C(c1ccccc1)N1C(=O)/C(=C\c2ccc(-c3cccc(Cl)c3)o2)SC1=S (stereo not given), the Potency is reported as 50.1 µM (active). For O=C(NCCN1C(=O)S/C(=C\c2cccnc2)C1=O)c1cccc(OC(F)F)c1, the Potency was “inactive”. With COc1ccc(OCc2nnc3n2N=C(c2ccccc2)C(CC(=O)O)S3)cc1 (stereo not given) the Potency was 22.4 µM (active). For Cc1cc(C)c(-c2n[nH]c3c2C(c2ccccc2F)N(CCO)C3=O)c(O)c1 (stereo not given), the Potency was “inactive”. For Fc1ccccc1Oc1ncnc2c1oc1ccccc12, the Potency was “inactive”. With COc1ccc(-c2nc(Cn3c(=O)cc(C)c4c(C)nn(-c5ccccc5)c43)c(C)o2)c(OC)c1 the Potency was “inactive”. With CCc1ccc(NC(=O)C2CCCN2S(=O)(=O)c2ccc3nc(-c4ccccc4)[nH]c3c2)cc1 (stereo not given) the Potency was 12.6 µM (active). With CCOC(=O)c1c(C)oc2nc(C)nc(Nc3ccc(CC)cc3)c12 the Potency was “inactive”. CC(C)(C)OC(=O)N1CCC(c2c(C(=O)Nc3ccc4c(c3)OCO4)cnn2-c2ccccc2)CC1 was tested, and the Potency was “inactive”. In the case of O=S(=O)(c1ccccc1)c1nc(-c2ccc(Cl)cc2Cl)oc1N1CCCCC1, the Potency is reported as “inactive”.
